Experimental data taken from PubChem BioAssay.
Active and inactive are the calls of the source.

Experiments:
Albumin (Bos taurus) = Albumin (Bos taurus) (UniProt P02769); test: compounds binding labelled BSA control protein – biochemical, small-molecule microarray, Alexa647 label, 635/667 nm fluorescence, artefact control for SMM control protein annotation, profiling panel (AID 1118); details: BSA-A647 binding, fluorescence 635 nm, higher = more signal;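 also: score merges 667 nm emission intensity and signal-to-noise per printed compound spot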
Albumin (Bos taurus), sequence (P02769 whole entry, looked up): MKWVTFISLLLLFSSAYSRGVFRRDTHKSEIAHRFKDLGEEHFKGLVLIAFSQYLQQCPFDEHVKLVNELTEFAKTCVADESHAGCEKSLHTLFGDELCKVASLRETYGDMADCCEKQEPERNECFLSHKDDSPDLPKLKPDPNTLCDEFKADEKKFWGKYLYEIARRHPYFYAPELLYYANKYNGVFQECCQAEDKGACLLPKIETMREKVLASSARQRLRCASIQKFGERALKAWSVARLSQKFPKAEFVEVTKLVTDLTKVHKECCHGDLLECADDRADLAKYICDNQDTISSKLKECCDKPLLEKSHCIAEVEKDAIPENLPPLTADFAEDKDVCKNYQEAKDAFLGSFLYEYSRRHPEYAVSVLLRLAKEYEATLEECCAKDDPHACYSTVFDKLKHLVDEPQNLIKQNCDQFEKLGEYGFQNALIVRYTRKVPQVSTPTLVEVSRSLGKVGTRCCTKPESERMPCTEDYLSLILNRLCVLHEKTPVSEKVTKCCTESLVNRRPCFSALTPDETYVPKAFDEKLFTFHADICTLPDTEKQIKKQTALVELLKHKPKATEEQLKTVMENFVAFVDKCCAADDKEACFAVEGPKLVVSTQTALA

[1] = probe aXIP binding to arrayed compounds – biochemical, NeuroSMM set, 635/667 nm fluorescence, primary screen (AID 1119); details: small-molecule microarray, higher = more signal, called active from +8 up or from −8 down;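 also: probe is the protein aXip251-270 applied at 1 µg/mL to compound-printed slides; binding of probe to printed compounds measured as 667 nm fluorescence plus signal to noise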
[2] = probe aNOTCH3 binding on compound microarray – biochemical, small-molecule microarray, 635/667 nm fluorescence, primary screen (AID 1120); details: higher = more signal;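 also: probe is a biotin-tagged antibody raised against NOTCH3 rather than NOTCH3 protein; score merges spot fluorescence near 667 nm with spot signal to noise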
[3] = probe aNOTCH2 binding on compound microarray – biochemical, small-molecule microarray, 635/667 nm fluorescence, primary screen (AID 1121); details: higher = more signal;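 also: score merges feature fluorescence read at 667 nm with its signal to noise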
[4] = target: Carbonic anhydrase 2 (Homo sapiens) (UniProt P00918); test: compounds binding carbonic anhydrase 2 – biochemical, small-molecule microarray, Alexa647-labelled CAII, profiling panel (AID 1122); details: CAII-A647 binding fluorescence, higher = more signal
[5] = COS7 lysate on small-molecule microarray, probe aHis, 635 nm (AID 1123); details: COS7 cell lysate, fluorescence, higher = more signal;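 also: z-score combines 667nm fluorescence intensity with signal-to-noise per printed compound spot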
[6] = probe aLAP1 signal on lysate-treated microarray – cell lysate, small-molecule microarray, COS7 lysate, primary screen (AID 1124); details: probe aLAP1, fluorescence, higher = more signal;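 also: lysate comes from COS7 cells expressing LAP1 and is applied at 0.3 µg/mL; score merges spot fluorescence near 667 nm with signal-to-noise over triplicate slides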
Sam68 (KHDRBS1) = test: compounds binding KHDRBS1 protein – biochemical, small-molecule microarray, 635 nm fluorescence, primary screen (AID 1125); details: higher = more signal;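 also: score merges 667 nm channel intensity with signal to noise over triplicate slides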
[7] = test system: Chordin-like protein 2 (CHRDL2); test: compounds binding chordin-like 2 – biochemical, small-molecule microarray, 635 nm fluorescence, primary screen (AID 1126); details: fluorescence 635 nm, higher = more signal;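 also: printed compound slides probed with Chrdl2 protein at 4 µg/mL for 1 h at 4 C; score merges 667 nm emission intensity with signal to noise over three replicate slides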
[8] = target: Concanavalin-A (Canavalia ensiformis) (UniProt P02866); test: compounds binding concanavalin A lectin – biochemical, small-molecule microarray, Alexa647 label, 635 nm, artefact control for SMM control protein annotation, primary screen (AID 1127); details: ConA-A647 binding fluorescence, higher = more signal;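 also: z combines 667 nm emission intensity with signal-to-noise across three replicate slides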
Concanavalin-A (Canavalia ensiformis), sequence (P02866 whole entry, looked up): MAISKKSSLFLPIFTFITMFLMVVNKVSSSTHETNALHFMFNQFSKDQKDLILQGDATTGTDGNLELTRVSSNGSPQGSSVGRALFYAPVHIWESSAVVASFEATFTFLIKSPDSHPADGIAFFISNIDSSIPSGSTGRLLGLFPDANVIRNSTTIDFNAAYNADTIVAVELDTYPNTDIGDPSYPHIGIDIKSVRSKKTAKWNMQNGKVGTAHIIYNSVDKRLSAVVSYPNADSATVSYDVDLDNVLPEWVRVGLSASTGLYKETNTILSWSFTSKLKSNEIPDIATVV

[9] = compounds binding Alexa647 anti-His antibody – biochemical, small-molecule microarray, 635 nm fluorescence, artefact control for SMM control protein annotation, primary screen (AID 1128); details: higher = more signal;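 also: score merges feature fluorescence with signal-to-noise for each printed compound spot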
[10] = test system: Human papillomavirus type 1a E7 protein (residues 1-88); test: HPV1a E7 small-molecule binders, primary screen, biochemical, small-molecule microarray, residues 1-88, 635 nm (AID 1129); details: small-molecule microarray binding, fluorescence 635 nm; higher = more signal
[11] = target: Focal adhesion kinase 1 (Homo sapiens) (UniProt Q05397); test: PTK2 protein binding on printed compound slides – biochemical, small-molecule microarray, 635/667 nm fluorescence, BSA, DTT, primary screen (AID 1130); details: 635 nm fluorescence, higher = more signal;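 also: composite of spot emission at 667 nm and signal to noise over triplicate slides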
Focal adhesion kinase 1 (Homo sapiens), sequence (Q05397 whole entry, looked up): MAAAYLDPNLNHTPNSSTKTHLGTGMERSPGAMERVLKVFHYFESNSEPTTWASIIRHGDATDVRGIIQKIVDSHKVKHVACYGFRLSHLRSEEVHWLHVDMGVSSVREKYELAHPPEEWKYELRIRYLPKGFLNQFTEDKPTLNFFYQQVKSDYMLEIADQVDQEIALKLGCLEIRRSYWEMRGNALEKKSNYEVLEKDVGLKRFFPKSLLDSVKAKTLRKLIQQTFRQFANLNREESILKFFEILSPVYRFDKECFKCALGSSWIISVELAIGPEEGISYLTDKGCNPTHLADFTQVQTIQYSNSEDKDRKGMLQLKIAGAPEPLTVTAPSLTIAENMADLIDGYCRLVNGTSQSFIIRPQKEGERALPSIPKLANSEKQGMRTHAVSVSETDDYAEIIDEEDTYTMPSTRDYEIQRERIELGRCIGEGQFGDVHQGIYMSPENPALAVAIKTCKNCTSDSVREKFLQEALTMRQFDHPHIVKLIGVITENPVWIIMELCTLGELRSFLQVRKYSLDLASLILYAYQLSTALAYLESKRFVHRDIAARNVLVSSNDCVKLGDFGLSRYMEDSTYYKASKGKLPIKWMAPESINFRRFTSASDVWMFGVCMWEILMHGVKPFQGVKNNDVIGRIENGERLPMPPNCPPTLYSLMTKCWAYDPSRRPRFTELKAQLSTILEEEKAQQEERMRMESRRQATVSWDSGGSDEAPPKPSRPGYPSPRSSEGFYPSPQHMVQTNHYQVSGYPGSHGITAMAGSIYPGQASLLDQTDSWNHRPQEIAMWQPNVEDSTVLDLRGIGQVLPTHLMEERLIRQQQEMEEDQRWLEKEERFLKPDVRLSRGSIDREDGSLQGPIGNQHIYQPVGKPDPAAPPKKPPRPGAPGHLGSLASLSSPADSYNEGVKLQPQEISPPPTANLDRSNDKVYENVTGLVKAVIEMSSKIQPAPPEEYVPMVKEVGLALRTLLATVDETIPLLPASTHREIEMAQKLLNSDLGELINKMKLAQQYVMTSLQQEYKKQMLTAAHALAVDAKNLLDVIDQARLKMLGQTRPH

[12] = test system: Fibrinogen (Alexa647-labelled); test: Alexa647-fibrinogen binding to printed small molecules – biochemical, small-molecule microarray, 635/667 nm fluorescence, artefact control for SMM control-protein annotation, profiling panel (AID 1131); details: fibrinogen-A647 binding fluorescence, higher = more signal;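 also: z-score merges 667 nm fluorescence with per-spot signal-to-noise over triplicate slides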
[13] = target: Follistatin (Homo sapiens) (UniProt P19883); test: FST protein binding to printed compounds – biochemical, small-molecule microarray, 635/667 nm fluorescence, primary screen (AID 1132); details: 635 nm fluorescence, higher = more signal
Follistatin (Homo sapiens), sequence (P19883 whole entry, looked up): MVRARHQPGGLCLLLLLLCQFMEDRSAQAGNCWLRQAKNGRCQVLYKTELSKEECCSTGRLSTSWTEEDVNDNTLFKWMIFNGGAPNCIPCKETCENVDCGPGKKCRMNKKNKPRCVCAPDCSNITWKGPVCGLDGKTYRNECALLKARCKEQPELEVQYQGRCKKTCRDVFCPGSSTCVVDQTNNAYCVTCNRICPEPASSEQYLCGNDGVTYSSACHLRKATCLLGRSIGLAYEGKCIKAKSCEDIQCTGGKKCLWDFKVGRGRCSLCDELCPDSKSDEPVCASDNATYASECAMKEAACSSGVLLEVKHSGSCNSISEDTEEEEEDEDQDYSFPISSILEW

[14] = target: Fibroblast growth factor 2 (Homo sapiens) (UniProt P09038); test: basic fibroblast growth factor binding to printed compounds – biochemical, small-molecule microarray, 635/667 nm fluorescence, primary screen (AID 1133); details: FGF2, fluorescence 635/667, higher = more signal
Fibroblast growth factor 2 (Homo sapiens), sequence (P09038 whole entry, looked up): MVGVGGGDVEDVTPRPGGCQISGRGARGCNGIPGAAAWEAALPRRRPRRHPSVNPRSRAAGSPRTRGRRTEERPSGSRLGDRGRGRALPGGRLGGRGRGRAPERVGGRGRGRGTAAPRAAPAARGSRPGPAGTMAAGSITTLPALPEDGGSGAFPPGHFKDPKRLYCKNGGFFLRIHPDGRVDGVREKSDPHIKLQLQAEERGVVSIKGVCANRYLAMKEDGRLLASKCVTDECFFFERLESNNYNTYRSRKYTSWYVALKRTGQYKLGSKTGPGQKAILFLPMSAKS

[15] = JC-1 mitochondrial potential readout, lung cancer cells – cell-based, A549, JC-1 fluorescence, basal, 24 h, 100 nL, profiling panel (AID 1138); details: higher = more signal;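 also: A549 lung adenocarcinoma cells under basal conditions with no added stimulus; test concentration not given here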
Lefty1 = Lefty1 protein binding to printed compounds – biochemical, small-molecule microarray, 635/667 nm fluorescence, primary screen (AID 1139); details: fluorescence 635/667, higher = more signal
[16] = test system: wheat germ agglutinin (Triticum aestivum), Alexa647-labelled; test: Alexa647-WGA lectin binding to printed small molecules – biochemical, small-molecule microarray, 635/667 nm fluorescence, artefact control for SMM control-protein annotation, profiling panel (AID 1140); details: WGA-A647 binding, 635 nm fluorescence, higher = more signal;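 also: score merges 667 nm feature emission with signal to noise over triplicate slides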
[17] = target: Luciferin 4-monooxygenase (Photinus pyralis) (UniProt P08659); test: inhibition of purified Photinus pyralis luciferase – biochemical, luminescence, purified enzyme, 2006 set, primary screen (AID 1141); details: purified firefly luciferase, SteadyGlo luminescence, 30 min; higher = more signal, called active from +8 up or from −8 down;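 also: cell-free assay with purified firefly luciferase at 100 ng per well in PBS; test concentration not given here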
Luciferin 4-monooxygenase (Photinus pyralis), sequence (P08659 whole entry, looked up): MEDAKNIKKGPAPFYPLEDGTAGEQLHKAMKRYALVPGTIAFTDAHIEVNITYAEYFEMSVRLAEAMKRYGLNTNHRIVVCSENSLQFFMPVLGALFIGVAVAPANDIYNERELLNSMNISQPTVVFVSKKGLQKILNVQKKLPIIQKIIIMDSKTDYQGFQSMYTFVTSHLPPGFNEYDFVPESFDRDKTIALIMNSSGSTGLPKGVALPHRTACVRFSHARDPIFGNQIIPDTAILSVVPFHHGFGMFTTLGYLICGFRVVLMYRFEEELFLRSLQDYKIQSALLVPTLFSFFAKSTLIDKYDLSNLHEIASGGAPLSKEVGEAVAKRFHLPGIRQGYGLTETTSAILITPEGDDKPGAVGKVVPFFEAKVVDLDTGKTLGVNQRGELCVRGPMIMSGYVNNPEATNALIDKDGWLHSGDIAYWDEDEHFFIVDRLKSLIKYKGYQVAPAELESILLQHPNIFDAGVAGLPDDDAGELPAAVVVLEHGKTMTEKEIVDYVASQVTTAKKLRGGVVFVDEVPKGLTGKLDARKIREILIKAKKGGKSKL

| SMILES | composite z-score (Albumin (Bos taurus)) | composite Z-score [1] | composite z-score [2] | composite z-score [3] | composite z-score [4] | composite z-score [5] | composite z-score [6] | composite z-score (Sam68 (KHDRBS1)) | composite z-score [7] | composite z-score [8] | composite z-score [9] | composite z-score [10] | composite z-score [11] | composite z-score [12] | composite z-score [13] | composite z-score [14] | z-score [15] | composite z-score (Lefty1) | composite z-score [16] | z-score [17] |
| --- | --- | --- | --- | --- | --- | --- | --- | --- | --- | --- | --- | --- | --- | --- | --- | --- | --- | --- | --- | --- |
| CC(=O)NCCCC[C@@H]1NC(=O)[C@@H]2C[C@H](C(=O)NCCCCCCN(C)C)[C@H](c3ccc(O)cc3)N2C1=O | -0.853 | 0.67 (inactive) | -0.0396 | 0.112 | 0.57 | 1.92 | -0.234 | 1.32 | 1.44 | 1.21 | 2.82 | 1.26 | 0.383 | 0.53 | 1.34 | 1.56 | 0.543 | 1.58 | 1.25 | -0.916 (inactive) |
| COc1ccc(C(=O)Nc2ccc(CN3C(=O)[C@]4(O[C@H](CCn5cc(CCO)nn5)[C@@H]([Si](C)(C)c5ccc(OC)cc5)[C@@H]4C)c4ccccc43)cc2)cc1 | -0.343 | -0.213 (inactive) | 0.391 | -0.0649 | 0.697 | 0.88 | -0.153 | 1.32 | 0.276 | 1.15 | 0.748 | 1.13 | 0.203 | 0.92 | 0.867 | 1.57 | 1.14 | 0.426 | 0.798 | -1.26 (inactive) |
| COc1ccc(C(O)C2C=CC3C(=O)N(C)C(=O)C3N2N2CCCCC2)cc1OCc1ccccc1 (stereo not given) | 0.728 | 0.248 (inactive) | 0.13 | -0.0546 | 0.38 | 1.71 | 0.445 | 1.29 | -0.651 | 1.12 | 1.31 | 1.2 | 0.391 | 0.838 | 0.795 | -0.444 | 0.0785 | -0.24 | 0.951 | -0.381 (inactive) |
| Cc1ccc(S[C@]2(C(=O)O)CC(=O)N(Cc3cc(C(F)(F)F)cc(C(F)(F)F)c3)[C@@H]2c2ccc(CO)cc2I)cc1 | 0.372 | 1.54 (inactive) | -0.243 | -0.154 | 0.0858 | 0.0199 | -0.439 | 0.456 | -1.02 | 0.226 | -0.339 | -0.664 | 0.0035 | -1.56 | -0.251 | -0.325 | -0.603 | -0.89 | -1.09 | -1.3 (inactive) |
| CC(C)N1CC=CC23O[C@@H]4/C=C\CCCOC(=O)C4[C@H]2C(=O)N(CCO)[C@@H]3C1=O (stereo not given in full) | 0.767 | 1.95 (inactive) | -0.0918 | -0.0874 | 0.893 | 0.572 | 1.43 | 0.534 | -1.4 | 0.329 | -0.548 | -0.328 | 0.339 | -0.508 | -0.544 | -0.635 | 1.77 | 0.225 | -0.505 | -1.68 (inactive) |
| COC(=O)[C@@]1(Cc2ccccc2)[C@H]2c3cc(C(=O)N4CCCC4)n(CCN4CNCC4=O)c3C[C@H]2CN1C(=O)c1ccccc1 | 0.963 | 0.0178 (inactive) | 0.119 | -0.173 | 0.924 | 3.04 | 0.808 | 0.28 | -0.634 | 1.2 | 0.361 | 1.21 | 1.72 | 0.728 | 0.257 | -0.709 | 0.791 | -0.0783 | 0.342 | 2.42 (inactive) |
| CC(=O)Nc1ccc([C@H]2[C@H](C)CC[C@H]3C(=O)N4[C@@H](CC[C@@H](C)[C@@H]4c4ccc(NC(C)=O)cc4)C(=O)N32)cc1 | 0.626 | -0.222 (inactive) | -0.0699 | -0.195 | 0.634 | 1.24 | 0.264 | 1.31 | 0.378 | 1.12 | 2.46 | 1.16 | 0.558 | 0.798 | 1.19 | 1.25 | 0.673 | 1.54 | 0.994 | -0.765 (inactive) |
| C=C(COC)/C(=C/C[C@@H](OC(=O)c1ccncc1)c1ccc(OCCO)cc1)c1cc(C(=O)OC)ccc1OC | 0.655 | 0.345 (inactive) | 0.0631 | -0.0784 | 0.655 | 1.61 | 0.482 | 1.3 | -0.0659 | 1.06 | 2.06 | 1.21 | 1.21 | 0.791 | 0.59 | 0.334 | 2.2 | 0.716 | 1.3 | -2.22 (inactive) |
| C=C(C)[C@@H]1CC=C(C(O)C2C=CC3C(=O)NC(=O)C3N2Nc2ccccn2)CC1 (stereo not given in full) | -0.27 | 0.804 (inactive) | 0.441 | 0.0179 | 0.809 | 1.37 | 0.759 | 1.31 | 1.61 | 1.14 | 2.31 | 1.15 | -0.167 | 1.02 | 1.58 | 1.92 | 0.781 | 1.75 | 0.842 | -0.332 (inactive) |
| CCOC(=O)C[C@H]1[C@H](OC(=O)c2cc3ccccc3oc2=O)[C@@H](NC(=O)c2ccc3ccccc3c2)c2cc(OCCCO)ccc2N1C(=O)c1ccc2ccccc2n1 | 0.668 | 0.575 (inactive) | 0.0842 | -0.122 | 0.426 | 0.193 | 0.155 | 0.325 | 0.731 | 0.536 | 0.322 | 1.04 | 0.0147 | 0.973 | 0.986 | 0.927 | 1.33 | 0.488 | 1.05 | -0.233 (inactive) |
| CO[C@H]1COC(=O)CC=C[C@@H](C)COC(=O)[C@@H](C)NC(=O)CC=C[C@@H]1C | -1.07 | 2.3 (inactive) | -0.0345 | -0.153 | -0.681 | -0.736 | -0.495 | 0.787 | 1.59 | -0.704 | -0.505 | -1.53 | -1.02 | -0.943 | 1.44 | 2.02 | 1.15 | 1.73 | -0.673 | -1.37 (inactive) |
